# From PubChem BioAssay (NCATS)
# “And” between values parts separate entries of the source, which are not always exact repeats. Equal values may be shown once. A number with no mark means an inactive call. Records with an inconclusive call do not appear. Entries that show only a call come without a potency. The source made the active and inactive calls. Unless noted, the call rests on the fitted dose curve; in most records, active means well fitted curve in the direction sought with a large enough effect; inconclusive means small, poorly fitted or top-dose-only effect, or another doubt; inactive means no such curve, though single readings can be large; an effect the other way counts as inactive or inconclusive.
# Assays:
# [1] = AP1 Signaling Pathway (AID 357; active means well fitted curve in either direction with a large enough effect, not every such curve was filed as active); conditions: ME-180 AP-1-bla reporter, EGF-induced, beta-lactamase ratio, 5 h; at 7.69 µM (top of the series) unless noted
# How it was run: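 Titration-series screen for positive or negative modulators of EC50 EGF-induced signaling in ME-180 cells carrying an AP-1-driven beta-lactamase reporter. After 5 hours at 37 degrees Celsius, CCF4 460nm/530nm emission ratio gave %Activity; AC50 values derived.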
# [2] = target: Cytochrome P450 1A2 (Homo sapiens) (UniProt P05177); assay: p450-cyp1a2 (AID 410; calls by dose curve; further: potency means the concentration at half of the fitted maximal effect)
# Cytochrome P450 1A2 (Homo sapiens), sequence (P05177 whole entry, looked up): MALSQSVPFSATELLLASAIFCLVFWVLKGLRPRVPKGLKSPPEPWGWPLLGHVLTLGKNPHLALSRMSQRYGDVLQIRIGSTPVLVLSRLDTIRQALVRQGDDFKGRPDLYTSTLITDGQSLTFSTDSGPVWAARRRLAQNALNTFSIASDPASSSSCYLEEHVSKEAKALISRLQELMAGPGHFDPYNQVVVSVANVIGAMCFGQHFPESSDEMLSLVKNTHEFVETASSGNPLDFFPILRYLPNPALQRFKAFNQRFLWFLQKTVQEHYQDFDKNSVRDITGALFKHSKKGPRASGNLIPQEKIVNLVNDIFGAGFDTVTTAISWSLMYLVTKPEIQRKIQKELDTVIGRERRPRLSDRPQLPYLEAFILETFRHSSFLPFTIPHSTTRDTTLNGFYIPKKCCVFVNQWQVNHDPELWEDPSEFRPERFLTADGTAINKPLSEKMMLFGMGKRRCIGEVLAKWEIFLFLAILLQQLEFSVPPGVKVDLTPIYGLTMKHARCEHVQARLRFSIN
# How it was run: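 Human CYP1A2 (20nM) demethylated Luciferin-ME at its Km (100uM) in 100mM KPO4. After 10 min compound preincubation, NADPH regeneration ran the reaction 60 min at room temperature. Luciferin was read by luminescence, normalized to 57 uM furafylline.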
# [3] = NFAT Signaling Pathway (AID 444; active means well fitted curve in either direction with a large enough effect, not every such curve was filed as active;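 further: carbachol stimulus at about its EC50 of 1 µM final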); conditions: Jurkat NFAT-bla M1, carbachol, beta-lactamase ratio, 5 h; at 7.69 µM (top of the series) unless noted
# How it was run: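 Jurkat cells with NFAT-driven β-lactamase reporter and co-expressed M1 receptor, stimulated with carbachol (final 1 uM, ~EC50), compound titration, 5 h at 37 °C. CCF4 loaded 1 h at RT; 460/530 nm ratio gave %activity and AC50.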
# [4] = Stat Signaling Pathway (AID 446; active means well fitted curve in either direction with a large enough effect, not every such curve was filed as active;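 further: ME-180 cervical cancer cells given 40 pM IL-6 alongside compound; SIE-controlled beta-lactamase reporter measured as 460/530 nm FRET emission ratio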); conditions: ME-180 SIE beta-lactamase reporter, IL-6 stimulated, 5 h; at 7.69 µM (top of the series) unless noted
# How it was run: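 IL-6/STAT signaling read in ME-180 cells via an SIE beta-lactamase reporter. Stimulus was 40 pM IL-6 (its AC50) for 5 hrs, so both activation and inhibition register.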
# [5] = target: Glucocorticoid receptor (Homo sapiens) (UniProt P04150); assay: GR-GFP Redistribution (AID 450;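 active means compounds whose dose series gives a full or clear partial fitted curve of increased nuclear translocation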; further: potency means the concentration at half of the fitted maximal effect); conditions: U2OS GR-GFP nuclear translocation, laser cytometry, 2 h
# Glucocorticoid receptor (Homo sapiens), sequence (P04150 whole entry, looked up, the tested form may be a part): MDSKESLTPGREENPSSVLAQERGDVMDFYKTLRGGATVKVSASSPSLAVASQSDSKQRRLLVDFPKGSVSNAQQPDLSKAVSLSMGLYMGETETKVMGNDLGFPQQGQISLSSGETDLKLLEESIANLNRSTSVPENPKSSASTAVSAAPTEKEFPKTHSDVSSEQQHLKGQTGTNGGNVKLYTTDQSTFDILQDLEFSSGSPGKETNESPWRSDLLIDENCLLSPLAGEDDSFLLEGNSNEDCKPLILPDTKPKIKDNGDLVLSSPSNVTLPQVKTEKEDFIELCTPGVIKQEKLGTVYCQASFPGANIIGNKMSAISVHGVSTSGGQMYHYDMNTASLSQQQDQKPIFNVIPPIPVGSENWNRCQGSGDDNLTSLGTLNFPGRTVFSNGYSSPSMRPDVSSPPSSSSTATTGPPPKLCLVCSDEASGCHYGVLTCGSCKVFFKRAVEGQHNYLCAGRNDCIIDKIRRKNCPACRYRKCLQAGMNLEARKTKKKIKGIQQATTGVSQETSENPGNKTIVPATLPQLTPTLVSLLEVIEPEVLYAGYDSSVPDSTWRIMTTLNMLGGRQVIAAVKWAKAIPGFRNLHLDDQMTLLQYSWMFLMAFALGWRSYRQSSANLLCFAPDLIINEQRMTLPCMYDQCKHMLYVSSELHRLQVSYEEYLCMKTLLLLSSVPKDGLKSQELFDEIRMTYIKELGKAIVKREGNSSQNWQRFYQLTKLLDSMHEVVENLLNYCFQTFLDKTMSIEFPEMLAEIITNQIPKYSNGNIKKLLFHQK
# [6] = target: Glucocorticoid receptor (Homo sapiens) (UniProt P04150); assay: GR-EFC Redistribution (AID 451; calls by dose curve; further: potency means the concentration at half of the fitted maximal effect); conditions: CHO-K1 GR-EFC translocation, beta-gal luminescence, 2 h
# How it was run: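 CHO-K1 cells expressing nuclear EA and GR-ED fragments of b-gal; compounds titrated up to 46 uM final, 2 h at 37 C. GR nuclear translocation read as complemented b-gal luminescence after 1 h RT detection.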
# [7] = target: 3',5'-cyclic-AMP phosphodiesterase 4B (Homo sapiens) (UniProt Q07343); assay: qHTS Assay for Inhibitors of PDE-IV (AID 607; active means well fitted activation curve with a large enough effect in the main read-out, with a control signal flat, not every such curve was filed as active)
# 3',5'-cyclic-AMP phosphodiesterase 4B (Homo sapiens), sequence (Q07343 whole entry, looked up): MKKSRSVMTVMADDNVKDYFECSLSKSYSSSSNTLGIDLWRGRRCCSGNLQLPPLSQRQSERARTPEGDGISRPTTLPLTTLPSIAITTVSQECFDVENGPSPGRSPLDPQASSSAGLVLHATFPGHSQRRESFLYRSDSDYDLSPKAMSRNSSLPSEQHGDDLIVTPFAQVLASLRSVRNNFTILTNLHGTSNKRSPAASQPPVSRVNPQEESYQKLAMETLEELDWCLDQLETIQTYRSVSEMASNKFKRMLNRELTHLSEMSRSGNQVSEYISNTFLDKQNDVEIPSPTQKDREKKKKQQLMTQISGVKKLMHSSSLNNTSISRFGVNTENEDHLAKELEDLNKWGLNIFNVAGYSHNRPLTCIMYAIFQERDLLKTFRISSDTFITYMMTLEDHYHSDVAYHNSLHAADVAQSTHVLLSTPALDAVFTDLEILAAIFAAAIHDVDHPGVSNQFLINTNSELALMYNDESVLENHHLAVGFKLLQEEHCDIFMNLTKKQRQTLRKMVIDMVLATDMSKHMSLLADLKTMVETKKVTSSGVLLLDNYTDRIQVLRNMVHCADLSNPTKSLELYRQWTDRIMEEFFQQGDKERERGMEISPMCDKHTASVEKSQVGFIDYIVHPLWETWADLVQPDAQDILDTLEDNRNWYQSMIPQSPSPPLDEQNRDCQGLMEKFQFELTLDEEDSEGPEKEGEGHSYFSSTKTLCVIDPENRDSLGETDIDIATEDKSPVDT
# How it was run: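 Live HEK293 cells with a modified cyclic nucleotide-gated (CNG) channel report intracellular cAMP via membrane-potential dye fluorescence (ex 535/em 590 nm). Endogenous PDE-IV was targeted. Compounds were tested at up to 22.9 uM final; RO 20-1724 100 uM served as control.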
# [8] = target: Guanine nucleotide-binding protein G(i) subunit alpha-1 (Homo sapiens) (UniProt P63096); assay: qHTS Assay for Inhibitors of RGS12 GoLoco Motif Activity (Green Fluorophore) (AID 879);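 further: negative values mean loss of peptide binding seen as reduced polarization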
# Guanine nucleotide-binding protein G(i) subunit alpha-1 (Homo sapiens), sequence (P63096 whole entry, looked up): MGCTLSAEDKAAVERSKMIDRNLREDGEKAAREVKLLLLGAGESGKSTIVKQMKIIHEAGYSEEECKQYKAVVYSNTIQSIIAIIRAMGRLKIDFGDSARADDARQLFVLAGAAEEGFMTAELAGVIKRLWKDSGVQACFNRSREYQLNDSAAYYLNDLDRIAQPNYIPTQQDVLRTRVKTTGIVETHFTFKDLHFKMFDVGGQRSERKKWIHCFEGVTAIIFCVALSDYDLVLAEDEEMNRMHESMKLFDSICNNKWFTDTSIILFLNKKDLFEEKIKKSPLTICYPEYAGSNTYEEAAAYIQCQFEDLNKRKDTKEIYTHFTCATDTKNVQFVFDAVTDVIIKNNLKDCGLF
# How it was run: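 Fluorescence polarization assay: 50 nM Gαi1 with 10 nM FITC-labeled RGS12 GoLoco peptide in 10 mM Tris pH 7.5, 150 mM NaCl, 0.1 mM GDP, 0.05% NP40, 10 min at room temperature with compound.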
# [9] = target: Cytochrome P450 3A4 (Homo sapiens) (UniProt P08684); assay: qHTS Assay for Activators of Cytochrome P450 3A4 (AID 885); further: nearly all actives have a fitted effect of over 65% in size
# How it was run: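 Quantitative HTS format: compounds preincubated with 20nM human CYP3A4 and Luciferin-PPXE substrate at KM, reaction started by NADPH regeneration, stopped after 60 min, luciferase luminescence read 20 min later.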
# [10] = target: Cytochrome P450 2C19 (Homo sapiens) (UniProt P33261); assay: qHTS Assay for Inhibitors and Substrates of Cytochrome P450 2C19 (AID 899); further: nearly all actives have a fitted effect of over 60% in size; further: potency means the concentration at half of the fitted maximal effect
# Cytochrome P450 2C19 (Homo sapiens), sequence (P33261 whole entry, looked up): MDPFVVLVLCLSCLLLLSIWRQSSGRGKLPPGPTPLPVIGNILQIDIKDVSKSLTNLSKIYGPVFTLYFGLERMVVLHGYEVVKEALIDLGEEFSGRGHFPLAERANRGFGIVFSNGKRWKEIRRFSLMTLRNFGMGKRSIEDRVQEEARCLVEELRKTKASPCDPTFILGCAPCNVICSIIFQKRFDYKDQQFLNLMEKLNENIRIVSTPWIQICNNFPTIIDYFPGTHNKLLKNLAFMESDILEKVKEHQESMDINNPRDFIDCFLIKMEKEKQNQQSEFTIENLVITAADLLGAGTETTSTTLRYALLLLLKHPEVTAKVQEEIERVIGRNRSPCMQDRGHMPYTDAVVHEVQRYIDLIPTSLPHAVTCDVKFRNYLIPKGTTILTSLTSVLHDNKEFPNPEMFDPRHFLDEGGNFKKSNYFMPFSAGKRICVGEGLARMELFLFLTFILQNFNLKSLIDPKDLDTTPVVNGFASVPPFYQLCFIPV
# How it was run: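 Signal comes from luciferase acting on luciferin released by CYP2C19-mediated hydroxylation of Luciferin-H EGE, 10uM (KM). Assay mix: 5nM enzyme, 50mM KPO4; 60 min at 37C with NADPH regeneration. Data normalized against 57uM ketoconazole.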
# [11] = target: Muscarinic acetylcholine receptor M1 (Rattus norvegicus) (UniProt P08482); assay: qHTS Assay for Antagonists of Acetylcholine Muscarinic M1 Receptor: Kinetic Measurement of Intracellular Calcium Response (AID 943);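 further: Fluo-4 calcium signal as peak divided by basal fluorescence over 4 min; nearly all actives have a fitted effect of over 75% in size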
# Muscarinic acetylcholine receptor M1 (Rattus norvegicus), sequence (P08482 whole entry, looked up): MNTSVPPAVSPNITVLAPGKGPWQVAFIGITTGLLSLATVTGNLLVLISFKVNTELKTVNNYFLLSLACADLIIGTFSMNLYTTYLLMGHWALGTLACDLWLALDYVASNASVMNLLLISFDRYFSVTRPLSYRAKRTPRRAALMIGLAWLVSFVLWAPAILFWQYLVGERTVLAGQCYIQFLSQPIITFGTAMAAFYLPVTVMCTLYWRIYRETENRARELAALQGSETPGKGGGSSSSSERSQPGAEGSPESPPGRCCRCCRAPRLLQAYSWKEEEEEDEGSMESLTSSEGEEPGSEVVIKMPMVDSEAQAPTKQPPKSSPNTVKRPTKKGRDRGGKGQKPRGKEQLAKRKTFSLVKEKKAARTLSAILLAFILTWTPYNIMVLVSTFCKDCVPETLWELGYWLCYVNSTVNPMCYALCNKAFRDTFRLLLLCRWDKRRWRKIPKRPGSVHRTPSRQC
# How it was run: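 CHO cells stably expressing rat M1 were loaded with no-wash Fluo-4 dye for 1 h at 37C, pre-incubated 10 min with compound, then challenged with EC80 carbachol (100 nM final); kinetic calcium read 4 min, peak/basal ratio.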
# [12] = target: Muscarinic acetylcholine receptor M1 (Rattus norvegicus) (UniProt P08482); assay: qHTS Assay for Antagonists of Acetylcholine Muscarinic M1 Receptor: Measurement of IP-One Response (AID 944); further: nearly all actives have a fitted effect of over 75% in size
# How it was run: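 CHO cells expressing rat M1 receptor, recovered overnight, were pre-incubated 10 min with compound, then stimulated 30 min with carbachol at EC80 (200 nM) in LiCl-containing buffer, pH 7.4. IP1 accumulation was read by HTRF (620/665 nm).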
# [13] = target: Pyruvate kinase (Leishmania mexicana) (UniProt Q27686); assay: qHTS Validation Assay for Inhibitors of Leishmania Mexicana Pyruvate Kinase (AID 945)
# Pyruvate kinase (Leishmania mexicana), sequence (Q27686 2-499 E452W): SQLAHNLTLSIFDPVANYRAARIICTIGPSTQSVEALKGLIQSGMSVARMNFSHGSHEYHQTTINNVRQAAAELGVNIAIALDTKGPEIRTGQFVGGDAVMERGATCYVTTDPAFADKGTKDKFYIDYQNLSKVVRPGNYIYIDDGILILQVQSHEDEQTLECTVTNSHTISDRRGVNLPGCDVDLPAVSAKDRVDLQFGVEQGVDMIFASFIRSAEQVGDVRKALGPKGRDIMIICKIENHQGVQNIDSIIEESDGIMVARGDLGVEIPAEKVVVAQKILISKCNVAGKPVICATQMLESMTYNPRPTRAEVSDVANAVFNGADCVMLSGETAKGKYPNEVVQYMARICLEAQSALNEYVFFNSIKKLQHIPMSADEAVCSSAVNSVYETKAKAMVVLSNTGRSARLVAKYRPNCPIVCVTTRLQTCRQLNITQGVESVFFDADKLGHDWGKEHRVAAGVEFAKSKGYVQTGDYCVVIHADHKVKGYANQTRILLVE
# How it was run: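 LmPYK E451W 0.2 nM; 0.5 mM PEP, 0.1 mM ADP, 7 mM MgCl2, 50 mM KCl, imidazole pH 7.2, 0.01% Tween 20, 0.05% BSA; 1 h RT; PKLight luminescence; DMSO-normalized.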
# [14] = target: Pyruvate kinase PKM (Homo sapiens) (UniProt P14618); assay: qHTS Assay for Activators of Human Muscle Pyruvate Kinase (AID 954; active means well fitted curve in the direction sought with a large enough effect, not every such curve was filed as active)
# Pyruvate kinase PKM (Homo sapiens), sequence (P14618 whole entry, looked up): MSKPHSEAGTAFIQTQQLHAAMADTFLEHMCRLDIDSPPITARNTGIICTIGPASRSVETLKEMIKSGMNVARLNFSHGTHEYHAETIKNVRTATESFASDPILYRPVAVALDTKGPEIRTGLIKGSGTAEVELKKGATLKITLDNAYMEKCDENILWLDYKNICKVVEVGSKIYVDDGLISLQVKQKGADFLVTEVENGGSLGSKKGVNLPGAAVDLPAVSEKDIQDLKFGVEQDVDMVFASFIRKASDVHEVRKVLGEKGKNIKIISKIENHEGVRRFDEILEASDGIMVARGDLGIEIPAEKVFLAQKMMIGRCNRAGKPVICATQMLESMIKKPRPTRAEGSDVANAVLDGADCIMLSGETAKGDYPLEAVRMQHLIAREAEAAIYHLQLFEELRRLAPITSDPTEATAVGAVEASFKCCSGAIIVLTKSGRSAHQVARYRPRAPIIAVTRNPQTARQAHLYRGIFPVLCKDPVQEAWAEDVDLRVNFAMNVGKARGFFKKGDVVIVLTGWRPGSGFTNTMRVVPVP
# How it was run: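 Enzyme was run at intermediate activity so both inhibitors and activators could be detected. ATP formed from ADP and PEP by 0.1 nM human PKM2 during a 1 h room-temperature incubation was quantified by coupled luciferase luminescence.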
# [15] = target: Alpha-galactosidase A (Homo sapiens) (UniProt P06280); assay: Counterscreen for Glucocerebrosidase Inhibitors: qHTS Assay for Human alpha-Galactosidase at pH 4.5 (AID 992)
# Alpha-galactosidase A (Homo sapiens), sequence (P06280 whole entry, looked up): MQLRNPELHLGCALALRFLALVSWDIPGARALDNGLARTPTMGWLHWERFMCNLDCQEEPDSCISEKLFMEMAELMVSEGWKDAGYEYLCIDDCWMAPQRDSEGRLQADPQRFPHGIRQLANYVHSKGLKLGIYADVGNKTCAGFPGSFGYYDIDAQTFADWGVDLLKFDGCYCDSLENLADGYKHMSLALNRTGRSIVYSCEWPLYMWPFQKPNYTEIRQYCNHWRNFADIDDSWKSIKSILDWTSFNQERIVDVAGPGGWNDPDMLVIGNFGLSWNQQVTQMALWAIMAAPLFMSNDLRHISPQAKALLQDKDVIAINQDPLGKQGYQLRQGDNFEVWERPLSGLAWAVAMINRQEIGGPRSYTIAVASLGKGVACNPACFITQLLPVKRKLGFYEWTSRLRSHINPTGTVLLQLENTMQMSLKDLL
# How it was run: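 Read-out is 4-methylumbelliferone fluorescence (365 nm excitation, 440 nm emission) after a pH 10 NaOH/glycine stop. Reactions held 2 nM enzyme and 80 uM substrate at pH 4.5 for 20 min at room temperature.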
# [16] = target: alpha-glucosidase (Oryza sativa, rice) (UniProt Q653V4); assay: Counterscreen for Glucocerebrosidase Inhibitors: qHTS Assay for Rice alpha-Glucosidase at pH 5.0 (AID 997)
# How it was run: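 Rice alpha-glucosidase (4 nM final) with 400 uM 4-methylumbelliferyl-alpha-D-glucopyranoside in citrate buffer pH 5.0, 20 min at room temperature, stopped at pH 10; fluorescence 365/440 nm, compounds 0.7 nM–77 uM, AC50 from Hill fits.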
# [17] = target: Mitogen-activated protein kinase 10 (Mus musculus) (UniProt Q61831); assay: JNK3 AlphaScreen Assay (AID 530; active means well fitted curve in either direction with a large enough effect, not every such curve was filed as active;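 further: kinase came from lysate of stimulated human HepG2 cells; signal reports phosphorylation of biotinylated GST-cJun 1-79 at Ser73 with 10 µM ATP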)
# How it was run: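 qHTS format: compounds tested as titrations against IL-1beta/TNF-alpha-activated HepG2 lysate JNK3 with biotin-GST-cJun substrate and 10 uM ATP at room temperature. Loss of anti-phospho-cJun AlphaScreen signal indicates inhibition.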
# [18] = qHTS Assay for Identification of Small Molecule Agonists for Thrombopoietin (TPO) Signaling Pathway (AID 917)
# How it was run: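 IL-3-dependent murine pro-B Ba/F3 cells, stably transfected with human TPO receptor and GpIIb-promoter luciferase, are incubated 24 hrs at 37 C with test compound and 26 pM TPO; luciferase signal is read after 10 min at room temperature.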
# [19] = target: Cytochrome P450 2C9 (Homo sapiens) (UniProt P11712); assay: qHTS Assay for Inhibitors and Substrates of Cytochrome P450 2C9 (AID 883); further: nearly all actives have a fitted effect of over 60% in size
# How it was run: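 Signal: luciferase luminescence reporting luciferin produced by CYP2C9. Conditions: 10nM enzyme, Luciferin-H 100uM at KM, 25mM KPO4, 37C, 60 min NADPH-driven reaction. Reference: 57uM sulphaphenazole as 100% inhibition.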
# [20] = qHTS Assay for Identification of Small Molecule Antagonists for NFkB Signaling Pathway (AID 895; active means well fitted inhibition curve with a large enough effect in the signal ratio, with a control signal flat, not every such curve was filed as active; the % refers to the signal ratio)
# How it was run: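 ME-180 NFkB-bla cells (beta-lactamase under NFkB response element), plated overnight, treated with compound then 10 pM TNF alpha (about EC50) for 5 hrs at 37 C. LiveBLAzer FRET read at 460/530 nm emission, 405 nm excitation.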
SMILES,"activity change, negative = inhibition [1]",Potency [2],"activity change, negative = inhibition [3]","activity, negative = inhibition [4]",Potency [5],Potency [6],Potency [7],outcome [8],Potency [9],Potency [10],Potency [11],Potency [12],outcome [13],outcome [14],outcome [15],Potency [16],Potency [17],outcome [18],Potency [19],Potency [20]
CN[C@]1(C)[C@@H]2CC[C@@H](C2)C1(C)C,-7.63% [at 38 µM],inactive,-5.79% [at 38 µM],-12.2% [at 38 µM],> 46 µM,> 46 µM,inactive,inactive,inactive,inactive,inactive,inactive,inactive,inactive,inactive,inactive,,,,
COc1cc2nc(N(C)CCCNC(=O)[C@@H]3CCCO3)nc(N)c2cc1OC,7.7% [at 17.2 µM],inactive,-29.6% [at 17.2 µM],2.71% [at 17.2 µM],> 20.6 µM,,inactive,,,,,,,,,,inactive,,,
C[C@H](N)C(=O)OC(C)(C)Cc1ccc(Cl)cc1,9.46% [at 38 µM],0.631 µM (active),18.9% [at 38 µM],24.9% [at 38 µM],,,inactive,inactive,,3.98 µM (active),,inactive,inactive,inactive,inactive,inactive,inactive,inactive,,
CCCCCCCCCCCCC/C=C\[C@H](O)[C@H](N)CO,27.4% [at 38 µM],31.6 µM (active),1.11% [at 38 µM],-6.68% [at 38 µM],> 46 µM,> 46 µM,inactive,,,inactive,,,,,,,,,inactive,
CNc1ncnc2c1ncn2[C@H]1C[C@@H](OP(=O)(O)O)[C@H](COP(=O)(O)O)O1,-5.54% [at 38 µM],inactive,5.84% [at 38 µM],-2.5% [at 38 µM],> 46 µM,> 46 µM,inactive,inactive,,,,inactive,inactive,inactive,inactive,,,inactive,,
C[C@@H]1C(=O)N(C)C(=O)c2nc[nH]c21,-6.31% [at 38 µM],inactive,-19.2% [at 38 µM],15% [at 38 µM],> 46 µM,> 46 µM,inactive,inactive,,,,,inactive,inactive,inactive,inactive,,inactive,,inactive
COc1cc([C@H](O)C(=O)O)ccc1O,5.25% [at 38 µM],inactive,-1.26% [at 38 µM],4.86% [at 38 µM],> 46 µM,> 46 µM,inactive,inactive,,,inactive,inactive,inactive,inactive,inactive,inactive,,inactive,,
O=C(O)[C@H]1C[C@H](C(=O)O)N1,-0.354% [at 38 µM] and 2.92% [at 38 µM],inactive,3.19% [at 38 µM] and 0.467% [at 38 µM],-10.2% [at 38 µM],> 46 µM,> 46 µM,inactive,inactive,,inactive,inactive,inactive,inactive,inactive,inactive,inactive,,inactive,,
C[C@@H]1C[C@@H]2[C@H]3CCC4=CC(=O)C=C[C@]4(C)[C@]3(Cl)[C@@H](O)C[C@@]2(C)[C@@]1(O)C(=O)CO,12.5% [at 38 µM],inactive,6.53% [at 38 µM],3.18% [at 38 µM],,,inactive,inactive,,,,,,inactive,inactive,,inactive,inactive,,
CO/N=C(\C(=O)N[C@@H]1C(=O)N2C(C(=O)[O-])=C(C[N+]3(C)CCCC3)CS[C@@H]12)c1csc(N)n1,2.79% [at 17.2 µM],inactive,-16.9% [at 17.2 µM],11.5% [at 17.2 µM],,,inactive,,,,,,,,,,inactive,,,
O=C(Nc1ccccc1)N1CCC2(CC1)CCN(C(=O)c1ccco1)CC2,-11.7%,10 µM (active),-5.38%,15.9%,,> 46 µM,inactive,,,,,,,,,,inactive,,,
O=C1c2ccccc2C(=O)c2c(NC3CCCCC3)ccc(Nc3ccc(S(=O)(=O)O)cc3)c21,-7.28%,1.26 µM (active),-27.6%,-10.9%,> 46 µM,> 9.22 µM,inactive,,,3.98 µM (active),,,,,,,,,,
C[C@@]12C=CC(=O)C=C1CC[C@@H]1C2=CC[C@]2(C)[C@@H]1CC[C@H]2C(=O)CN1CCN(c2cc(N3CCCC3)nc(N3CCCC3)n2)CC1,13.8% [at 38 µM],12.6 µM (active),-21.1% [at 38 µM],9.08% [at 38 µM],,> 46 µM,inactive,,,,,,inactive,inactive,inactive,,,inactive,,
